Growth data for 39 compounds are collected here from PubChem BioAssay (NCI).

About 83,000 compounds went through this panel and 20% of them were active in at least one assay; those are over-represented in the sample as a whole.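 Cells were grown in 96-well plates and exposed to the test compound at a single concentration for 48 hours; results are reported as percent growth, with values below 10 considered active.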 Unmarked numbers belong to inactive results. Activity calls are given as the source filed them.

The experiment has as its system NCI-H23 lung. The experiment can be described thus: NCI-60 one-dose screen, 48 h (100 = growth as untreated, 0 = no growth, -100 = all killed). The note with it: 10 µM unless noted.
Consider `CCCCCCNc1cc(C)nc2ccc(OC)cc12`, for which the growth is 52.7%.
The figure for `Cc1ccc(C)c2c1C(=O)OC2=O` is 95.5%.
Regarding `CCN(CC)CCCNC(=O)c1ccc(N)cc1O`, the growth was 95.5%.
In the case of `O=[N+]([O-])c1ccc(-c2cc3c(Nc4ccc(OCc5cccc(Cl)c5)c(Cl)c4)ncnc3s2)cc1`, the growth was 78.7%.
The figure for `COC(=O)Nc1nc2ccc(C(=O)C3CC3)cc2[nH]1` is 33.8%.
The same measure for `CCOC(=O)C(O)C(O)(c1ccccc1)c1ccccc1` (centres undefined): 102%.
As for `N#Cc1cnn2c(-c3ccc(Cl)cc3)nc(NC3CC3)nc12`, the growth was 90.9%.
The same measure for `O=C(C[C@@]1(O)C(=O)Nc2c(Cl)ccc(Cl)c21)c1ccc(C2CC2)cc1`: 37.5%.
The same measure for `CN(CCC(=O)/C(=C\c1ccccc1)c1ccc(Cl)cc1)Cc1ccccc1`: 29.2%; for `CC1=NN(c2cccc(Cl)c2)C(=O)/C1=C\c1cn(CC(O)CN2CCCCC2)c2ccccc12` (centres undefined): 97.8%; for `O=C(NCOC(O)C(Cl)(Cl)Cl)NCOC(O)C(Cl)(Cl)Cl` (centres undefined): 102%.
The figure for `Cc1nn(-c2ccccc2)c2c1C(c1ccc([N+](=O)[O-])cc1)C(C#N)=C(N)O2` (centres undefined) is 98.4%.
For `O=[N+]([O-])c1ccccc1C(O)Cc1ccc2ccccc2n1` (centres undefined), the growth was 95.7%.
On to `N#Cc1cnn2c(-c3ccc(Cl)cc3)nc(NCCc3ccccc3)nc12`, for which the growth was 85.2%.
The figure for `CCOC(=O)C(=CNc1ccccc1[N+](=O)[O-])C(=O)OCC` is 99%; for `Cc1ccc(NSc2ccccc2[N+](=O)[O-])cc1` it is 44.6%.
In the case of `CN(C)CCC(O)(Cc1ccccc1)c1ccccc1` (centres undefined), the growth is 100%.
The figure for `CCOc1cc(N)ccc1C(=O)NCCCN(CC)CC` is 87.9%; for `COc1ccc(-c2nnc(SCC(=O)NC3=NN=C(c4ccccc4)CS3)o2)cc1` it is 103%; for `C#C[C@]1(O)CC[C@H]2[C@@H]3CC=C4c5sc(N=C(N)N)nc5CC[C@]4(C)[C@H]3CC[C@@]21C` it is 28.5%.
For the compound `CCCCCCCCN(CCCCCCCC)C(=N)c1ccnc2ccccc12`, the growth is -66.4% (active).
The same measure for `COc1cc(-c2ccc(N=Nc3c(O)c(C(=O)Nc4ccccc4OC)cc4ccccc34)c(OC)c2)ccc1N=Nc1c(O)c(C(=O)Nc2ccccc2OC)cc2ccccc12`: 93.5%.
Turning to `O=C1c2ccccc2C2(c3ccc(O)cc3)c3ccccc3Oc3cccc1c32` (centres undefined), the growth was 33.4%.
The same measure for `Cc1c(Cl)cccc1NS(=O)(=O)c1ccccc1`: 113%.
The same measure for `CN(C)c1cnccn1`: 91.9%; for `Fc1ccc(Nc2nc3nonc3nc2Nc2ccc(F)cc2)cc1`: 2.78% (active); for `Cc1nc2ccccc2c(/C=C/c2ccc(Cl)cc2)c1C(=O)/C=C/c1ccc(Cl)cc1`: -19.7% (active).
The figure for `Fc1ccc(Nc2nc(Nc3ccc(-c4nc5ccccc5[nH]4)cc3)c3cn[nH]c3n2)cc1` is 71%.
Regarding `Nc1ccc(-c2cc3c(Nc4ccc(OCc5cccc(F)c5)c(Cl)c4)ncnc3s2)cc1`, the growth is 68.6%.
The figure for `O=[N+]([O-])c1ccc(-c2cc3c(Nc4ccc(Cl)c(C(F)(F)F)c4)ncnc3s2)cc1` is -6.97% (active); for `O=[N+]([O-])c1ccc(-c2cc3c(Nc4ccc(Sc5nc6ccccc6s5)c(Cl)c4)ncnc3s2)cc1` it is 19.9%.
The same measure for `CCOC(=O)N1CCc2c(sc3c2C(=O)N[C@H](c2ccc(OC)cc2)N3)C1`: 103%.
For `Cc1cn(C2CCCCC2)c(=O)[nH]c1=O`, the growth was 115%.
Take `Cc1csc(NC(=O)c2sc3nc(-c4cccs4)ccc3c2N)n1`: the growth is 94.2%.
For `Clc1ccc(-c2nc(NCCc3ccccc3)nc3c(NCCc4ccccc4)cnn23)cc1`, the growth was 50.8%.
The figure for `Cc1nc(C)c(-c2nn3c(-c4cccc(F)c4)nnc3s2)s1` is 97.3%; for `COc1ccc(-c2nnc(-c3ccc4c(c3)nc(-c3ccccc3)n4C3CCCCC3)o2)cc1` it is 62.5%; for `Cc1cc2c(F)c(Oc3ncnc(Nc4ccc(N5C[C@@H](C)N[C@@H](C)C5)cc4)c3C#N)cc(F)c2[nH]1` it is 75%.
With `CCN(CC)CCCNC(=O)c1ccc(N)cc1`, the growth was 101%.
